Screens as filed in PubChem.
TAR Tat displ – TAR RNA-Tat peptide displacers, HIV-1, primary screen, biochemical, FRET, FAM/TAMRA-labeled Tat; AID 1259389, 2018; HIV-1 TAR RNA, Tat peptide displacement FRET; active compounds read high; hit rate 0.6% among 100,000; z-score (test concentration not listed); active = z-score of 3 or more in at least 2 runs
CDC25B-CDK2 inh – primary biochemical HTRF screen for blockers of M-phase inducer phosphatase 2 binding to CDK2/cyclin A; HTRF CDC25B-CDK2/CyclinA binding, anti-His/anti-Flag; active compounds read high; z-score (concentration not given with the values); hit rate 0.72% among 94,000; AID 1259370, 2018; in the data active = z-score above about 3.2
* marks the source's active call; other numbers are inactive results; . = no result shown. Hits are enriched below; roughly 0.93% of the tested compounds scored in any of these assays.

SMILES | TAR Tat displ | CDC25B-CDK2 inh
COc1cccc(CSc2nc3ccncc3n2Cc2ccccc2)c1 | 2.27 | -1.79
CCn1c(SCC(=O)Nc2nc3ccccc3s2)nnc1-c1cc2ccccc2o1 | 1.85 | .
COC(=O)CCc1ccc(OCC(O)CNC(C)C)cc1 (stereo unspecified) | 1.48 | .
O=C(O)c1cc(N2C(=O)C3CCCCC3C2=O)ccc1Cl (stereo unspecified) | 1.03 | .
CCC(SC1=Nc2ccccc2C2=NC(C)C(=O)N12)C(=O)Nc1ccccc1F (stereo unspecified) | -1.4 | .
COC(=O)c1ccc(Nc2cc(N3CCOCC3)c3noc4c3c2C(=O)c2ccccc2-4)cc1 | 3.37 | 7.56*
Cc1cc(C)c(S(=O)(=O)Nc2cc3c(cc2C)n(C)c(=O)n3C)c(C)c1 | 0.42 | .
CC(C)Cn1c(NCc2ccco2)nc2c1c(=O)[nH]c(=O)n2C | 1.47 | -1.88
COc1cc(Br)c(CC2c3cc(OC)c(OC)cc3CCN2C)cc1OC (stereo unspecified) | 0.98 | .
O=C(O)c1cc(N2C(=O)c3c(Cl)c(Cl)c(Cl)c(Cl)c3C2=O)ccc1Cl | . | 8.58*
CSc1ccc(C2CC(=O)N3CN(c4ccccc4F)CSC3=C2C#N)cc1 (stereo unspecified) | 2.34 | 0.14
CCCc1nnc2sc(NC(=O)C(C)C)nn12 | 1.74 | -2.98
O=C1CC(C(=O)Nc2ccc3c(c2)OCO3)n2ncnc2N1 (stereo unspecified) | -2.09 | 0.99
O=C(c1cc2c(s1)-c1ccccc1OC2)N1CCN(c2cccc(Cl)c2)CC1 | -0.34 | -0.95
COc1cc(/C=C/C(=O)O)ccc1O | 1.49 | .
COc1ccc(N2CSC3=C(C#N)C(c4ccc(SC)cc4)CC(=O)N3C2)c(OC)c1 (stereo unspecified) | -0.01 | 2.48
CC(=O)NC(Nc1ccccc1)(C(F)(F)F)C(F)(F)F | . | -1.86
O=c1cc(CSc2nc3ccccc3[nH]2)nc2sc(-c3ccco3)nn12 | 14.9* | -0.16
CC(=O)Nn1c([N+](=O)[O-])cnc1C | . | -1.61
CC1CCC(NC(=O)C2(C)Cn3c(cc4occc43)C(=O)N2CCN(C)C)CC1 (stereo unspecified) | 2.49 | .
CCCOC(=O)C1=C(C)NC2=C(C(=O)C(C(=O)OC)C(C)C2)C1c1cccs1 (stereo unspecified) | 0.71 | -0.08
Cc1cc(NCc2ccc(F)cc2)nc2cc(O)ccc12 | . | -0.84
CCOc1ccc2nc(NC(=O)Nc3ccccc3OCC)sc2c1 | 0.49 | -2.85
CC(=O)Nc1nnc(SCc2cc(=O)n3nc(C(C)C)sc3n2)s1 | 0.71 | .
Cc1nn2c(=O)cc(COc3c(C)cccc3C)nc2s1 | 0.88 | -0.74
SMILES | TAR Tat displ | CDC25B-CDK2 inh
COc1cc(OC)c2nc(C)c3c(c2c1)SCC3 | . | -1.76
COc1ccc(OC)c(-n2nnc(-c3nc(-c4ccc(Cl)cc4)no3)c2C)c1 | 0.69 | .
O=C(CCc1nc2sc3c(c2c(=O)[nH]1)CCCCC3)NCCN1CCOCC1 | 5.5* | .
O=C(CCN1C(=O)/C(=C/c2ccc3c(c2)OCO3)SC1=S)Nc1nc(-c2ccccc2)cs1 | . | -39.2
Cc1cc2c3c([nH]c2cc1S(=O)(=O)Nc1cccnc1)CCCC3=O | 7.64* | .
CC(C)(C)c1ccc(C2Nc3cccc4cccc(c34)N2)cc1 | 7.08* | -0.84
CN1CCc2cc(O)c(O)cc2C1Cc1ccc(O)c(O)c1 (stereo unspecified) | 38.1* | .
CCOc1ccccc1NC(=O)C(C)N1c2cccc3cccc(c23)S1(=O)=O (stereo unspecified) | -0.69 | -0.92
CCOC(=O)c1sc(Nc2nc(N(C)C)nc(N(C)C)n2)nc1C | 0.09 | -0.71
CSc1nc2sc3c(c2c(=O)n1-c1ccccc1)CCN(C(C)=O)C3 | -0.12 | -2.18
c1ccc2c(C3Nc4cccc5cccc(c45)N3)cccc2c1 | 8.22* | -1.24
O=C(NNc1cc(C(F)(F)F)nc2ccccc12)Nc1ccccc1 | . | 0.86
CCOC(=O)C1CCN(c2cc(NCC(=O)O)c3c4c(onc24)-c2ccccc2C3=O)CC1 | -5.82 | 5.89*
COC(=O)c1cscc1OC(=O)c1ccc(C(F)(F)F)cc1 | . | 16.7*
COCCN1CCn2c(nc3cc(Cl)ccc32)C1 | 0.82 | 0.96
O=C(CSc1n[nH]c(-c2ccco2)n1)c1ccc(Cl)cc1 | 17* | -2.18
CC(C)C(=O)N(c1cc2sc(=O)oc2c2ccccc12)S(=O)(=O)c1cccs1 | 0.5 | 6.95*
c1ccc(C2Nc3cccc4cccc(c34)N2)cc1 | 10.3* | 0.48
Cc1occc1-c1nnc2n1N=C(c1ccc(Br)cc1)CS2 | -1.46 | -1.7
Cc1ccc(NC(=O)C2C3C=CC4(O3)C2C(=O)N(C(C)C)C4C(=O)NC2CCCCC2)cc1Cl (stereo unspecified) | 1.46 | -0.59
CCOc1cc(CNc2ccc(O)cc2)cc(Br)c1OCc1cccs1 | -6.52 | -0.71
O=C(O)c1cc(Nc2nc(-c3cccnc3)cs2)ccc1O | 4.39* | -5.72
CC(=O)NC1=NN(C(C)=O)C(c2c(C)n(C)c(=O)n(C)c2=O)S1 (stereo unspecified) | . | 0.35
O=C(Nc1cc(F)ccc1F)C1CCN(S(=O)(=O)c2cccnc2)CC1 | 2.45 | .
COc1ccc2c(c1)OCC(Cc1ccc(OC)c(OC(C)=O)c1)C2=O (stereo unspecified) | 1.09 | .
SMILES | TAR Tat displ | CDC25B-CDK2 inh
Cc1ccc(C2CC(=O)N3CN(C(C)c4ccccc4)CSC3=C2C#N)cc1 (stereo unspecified) | 1.23 | 5.01*
O=C1CCN(c2cc(Nc3ccc(C(=O)O)cc3)c3c4c(onc24)-c2ccccc2C3=O)CC1 | 26.7* | 14.1
O=c1c(O)cccc2cc(O)c(O)c(O)c12 | 30.4* | .
C=CCSc1nc2c(c(=O)[nH]1)C(c1ccccc1)C(C(=O)OC(C)C)=C(C)N2 (stereo unspecified) | 0.34 | -1.34
Cn1c(C(F)(F)F)nnc1S(=O)(=O)Cc1ccc(-c2csnn2)cc1 | . | 15.8*
Cc1cc(C)cc(NC(=O)N2CCN(c3cc(N4CCCC4)nc(C)n3)CC2)c1 | 0.12 | 0.34
COc1ccc(OC)c(NC(=O)C(C)Sc2nnc(-c3ccoc3C)o2)c1 (stereo unspecified) | 2.08 | 11.8*
Cn1c(=O)oc2cc(S(=O)(=O)N3CCCC(C(=O)N4CCOCC4)C3)ccc21 (stereo unspecified) | . | -0.6
O=C(O)Cn1ncn2c(c(-n3cccc3)c3c4c(sc32)CCCC4)c1=O | 2.43 | 6.12
CCOC(=O)c1nc2ccccc2n(C(C)=O)c1=O | 0.02 | 19.4*
O=C(CSc1ncnc2c1sc1cccc(F)c12)N1CCN(C2CCCCC2)CC1 | -3.86 | .
O=C(CSc1nnc2n1CCCN2)c1cccs1 | . | -1.62
Cc1ccc(C2=Nn3c(nnc3-c3ccccc3)SC2)cc1C | 0.77 | .
COc1ccc(N2C(=O)C3N=NN(Cc4cccc(Br)c4)C3C2=O)cc1 (stereo unspecified) | 1.24 | 0.81
Cc1ccc(OCCn2c(C(O)c3ccccc3)nc3ccccc32)cc1 (stereo unspecified) | 2.44 | -2.63
O=C1c2ccccc2-c2onc3c(N4CCOCC4)cc(Nc4ccccc4)c1c23 | 0.02 | -2.2
CC1CCCC(NC(=O)C2(C)Cn3c(cc4occc43)C(=O)N2CC2CCCO2)C1C (stereo unspecified) | 6.77* | .
Cc1cc(C)c(S(=O)(=O)Nc2ccc[nH]c2=O)c(C)c1 | -1.88 | 9.4*
CC(=O)N1N=C(c2c(F)cccc2Cl)OC1Cn1nnc2ccccc21 (stereo unspecified) | 1.23 | .
CCSc1ncc2c(=O)n(CC(=O)N3CCc4ccccc43)cnc2n1 | 9.7* | .
O=C(NC1CCSC1=O)c1ccc(-c2ccccc2)cc1 (stereo unspecified) | 2.03 | -3.17
O=c1cc(-c2cc(O)c(O)c(O)c2)oc2cc(O)cc(O)c12 | 10.2* | .
CCN(CCN(C)C)C(=O)c1nn(C)c2c1COc1ccccc1-2 | 1.65 | -1.2
